From the supplement of paper PMC10849652
About 7,900 targets were measured; listed, in parts, are those with a hit and a random draw of the rest. About 0.6% of all pairs of compound and target were hits. Unmarked numbers belong to inactive results.

Key:
Assay in all cases: log2 fold change, soluble protein after heating vs DMSO (PISA); higher = thermal stabilisation; K562 cells, 10 uM, 30 min; active = over 0.2 and 3.5 SD of the protein, either way, in both replicates (recomputed)
[1] = compound: CN1CCN(CCOc2cc(OC3CCOCC3)c3c(Nc4c(Cl)ccc5c4OCO5)ncnc3c2)CC1 [saracatinib]
How it was run: (§1)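 Aliquots of K562 cells (2×10^6 cells/mL) treated with 10 μM compound for 30 min were heated for 3 min over 48°C-58°C. After pooling and extraction in PBS with 0.5% NP-40 at 4°C, soluble protein from a 21,000xg, 90 min spin was quantified by TMTpro 16plex LC-MS/MS with channel sums equalised. Thermal stability is expressed against control samples, from duplicates, as a log2 fold change.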

[2] = compound: CN1CCN(c2nc(C3=C(c4c[nH]c5ccccc45)C(=O)NC3=O)c3ccccc3n2)CC1 [sotrastaurin]
How it was run: as §1

[3] = compound: CN1CC[C@H](c2c(O)cc(O)c3c(=O)cc(-c4ccccc4Cl)oc23)[C@H](O)C1 [alvocidib]
How it was run: as §1

[4] = compound: CN1CCc2c(c3ccccc3n2Cc2ccc(C(=O)NO)cc2)C1 [Tubastatin A]
How it was run: as §1

[5] = compound: CNC(=O)C1=CC=CC=C1NC2=NC(=NC=C2Cl)NC3=C(C=C(C=C3)N4CCOCC4)OC
How it was run: as §1

[6] = compound: CNC(=O)c1ccc(Nc2ncc(C(F)(F)F)c(NCc3nccnc3N(C)S(C)(=O)=O)n2)cc1 [defactinib]
How it was run: as §1

[7] = compound: CNCc1ccc(-c2[nH]c3cc(F)cc4c3c2CCNC4=O)cc1 [rucaparib]
How it was run: as §1

[8] = compound: CNc1nc(-c2ccc3c(N)n[nH]c3c2)cc(N2C[C@@H](C(=O)NC3CCCCC3)CC[C@H]2C)n1
How it was run: as §1

[9] = compound: COC(=O)N[C@@H](C)CNc1nccc(-c2cn(C(C)C)nc2-c2cc(Cl)cc(NS(C)(=O)=O)c2F)n1 [encorafenib]
How it was run: as §1

[10] = compound: COC(=O)[C@H](CCSC)NC(=O)C1=C(C=C(C=C1)NC[C@H](CS)N)C2=CC=CC=C2
How it was run: as §1

UniProt P35219, sequence (P35219 whole entry, looked up): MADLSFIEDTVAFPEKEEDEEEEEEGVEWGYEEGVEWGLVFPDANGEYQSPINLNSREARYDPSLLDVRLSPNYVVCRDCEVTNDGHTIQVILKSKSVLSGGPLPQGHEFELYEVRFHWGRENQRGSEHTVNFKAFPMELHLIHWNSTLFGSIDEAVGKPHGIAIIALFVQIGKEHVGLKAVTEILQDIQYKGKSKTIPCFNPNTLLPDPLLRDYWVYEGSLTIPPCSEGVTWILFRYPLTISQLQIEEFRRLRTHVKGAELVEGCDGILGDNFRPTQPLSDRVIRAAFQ
UniProt P61024, sequence (P61024 whole entry, looked up): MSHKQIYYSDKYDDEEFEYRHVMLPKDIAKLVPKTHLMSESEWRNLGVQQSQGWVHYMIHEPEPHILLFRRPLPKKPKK
UniProt O15234, sequence (O15234 whole entry, looked up): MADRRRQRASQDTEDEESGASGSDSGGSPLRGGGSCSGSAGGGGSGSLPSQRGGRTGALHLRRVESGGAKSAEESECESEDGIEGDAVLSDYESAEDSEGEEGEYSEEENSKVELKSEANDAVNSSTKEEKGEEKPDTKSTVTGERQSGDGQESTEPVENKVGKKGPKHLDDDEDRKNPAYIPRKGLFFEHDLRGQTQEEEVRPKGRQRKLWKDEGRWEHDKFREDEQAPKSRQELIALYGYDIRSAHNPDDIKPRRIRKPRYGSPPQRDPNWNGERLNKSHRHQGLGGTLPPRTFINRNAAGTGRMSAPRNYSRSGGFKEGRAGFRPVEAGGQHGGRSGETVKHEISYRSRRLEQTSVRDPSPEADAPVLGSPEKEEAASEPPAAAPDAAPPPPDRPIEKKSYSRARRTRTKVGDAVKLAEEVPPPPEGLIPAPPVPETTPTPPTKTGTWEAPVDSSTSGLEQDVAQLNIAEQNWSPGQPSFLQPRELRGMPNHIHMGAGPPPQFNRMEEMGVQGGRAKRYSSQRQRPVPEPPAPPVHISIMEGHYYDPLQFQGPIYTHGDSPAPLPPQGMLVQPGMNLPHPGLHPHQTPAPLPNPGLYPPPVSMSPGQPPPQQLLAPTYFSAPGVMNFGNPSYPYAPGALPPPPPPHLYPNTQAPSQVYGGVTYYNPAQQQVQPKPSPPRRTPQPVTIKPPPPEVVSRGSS
UniProt P45973, sequence (P45973 whole entry, looked up): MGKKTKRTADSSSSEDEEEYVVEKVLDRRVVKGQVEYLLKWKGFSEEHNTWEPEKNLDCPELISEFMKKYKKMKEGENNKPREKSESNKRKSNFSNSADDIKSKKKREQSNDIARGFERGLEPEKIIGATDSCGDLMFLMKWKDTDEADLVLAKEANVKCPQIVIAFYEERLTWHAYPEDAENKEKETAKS
UniProt Q14677, sequence (Q14677 whole entry, looked up): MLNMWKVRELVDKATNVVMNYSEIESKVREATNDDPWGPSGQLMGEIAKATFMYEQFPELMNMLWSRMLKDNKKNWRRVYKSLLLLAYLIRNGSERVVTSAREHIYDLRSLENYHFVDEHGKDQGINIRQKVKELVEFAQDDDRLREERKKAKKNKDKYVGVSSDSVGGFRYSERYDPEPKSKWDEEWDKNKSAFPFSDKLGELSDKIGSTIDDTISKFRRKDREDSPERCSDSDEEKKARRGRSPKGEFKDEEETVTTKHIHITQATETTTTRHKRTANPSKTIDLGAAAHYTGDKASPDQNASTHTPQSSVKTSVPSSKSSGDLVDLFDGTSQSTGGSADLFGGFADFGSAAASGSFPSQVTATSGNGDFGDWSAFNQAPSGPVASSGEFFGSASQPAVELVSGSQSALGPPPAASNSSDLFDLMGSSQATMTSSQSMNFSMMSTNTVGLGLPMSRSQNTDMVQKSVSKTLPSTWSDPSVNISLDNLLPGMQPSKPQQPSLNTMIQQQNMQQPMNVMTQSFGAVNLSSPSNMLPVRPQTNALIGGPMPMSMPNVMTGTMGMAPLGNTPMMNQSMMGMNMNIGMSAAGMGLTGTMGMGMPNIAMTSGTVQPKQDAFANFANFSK
UniProt Q9UIV1, sequence (Q9UIV1 whole entry, looked up): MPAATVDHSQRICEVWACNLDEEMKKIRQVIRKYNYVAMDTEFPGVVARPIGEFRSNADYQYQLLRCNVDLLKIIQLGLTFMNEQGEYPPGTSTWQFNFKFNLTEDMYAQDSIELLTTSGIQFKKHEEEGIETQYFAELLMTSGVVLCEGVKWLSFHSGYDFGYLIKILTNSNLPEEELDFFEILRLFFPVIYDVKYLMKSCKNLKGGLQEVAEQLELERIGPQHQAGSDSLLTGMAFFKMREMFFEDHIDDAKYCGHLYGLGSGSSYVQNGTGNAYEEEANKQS
UniProt P00915, sequence (P00915 whole entry, looked up): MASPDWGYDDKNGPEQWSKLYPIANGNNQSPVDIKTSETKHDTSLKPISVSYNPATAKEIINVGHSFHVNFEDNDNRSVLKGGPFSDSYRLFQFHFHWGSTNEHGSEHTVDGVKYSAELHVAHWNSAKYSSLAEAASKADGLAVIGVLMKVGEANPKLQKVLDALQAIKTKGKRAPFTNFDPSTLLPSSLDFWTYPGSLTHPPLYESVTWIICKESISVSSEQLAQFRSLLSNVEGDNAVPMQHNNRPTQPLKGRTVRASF
UniProt Q8IX12, sequence (Q8IX12 whole entry, looked up): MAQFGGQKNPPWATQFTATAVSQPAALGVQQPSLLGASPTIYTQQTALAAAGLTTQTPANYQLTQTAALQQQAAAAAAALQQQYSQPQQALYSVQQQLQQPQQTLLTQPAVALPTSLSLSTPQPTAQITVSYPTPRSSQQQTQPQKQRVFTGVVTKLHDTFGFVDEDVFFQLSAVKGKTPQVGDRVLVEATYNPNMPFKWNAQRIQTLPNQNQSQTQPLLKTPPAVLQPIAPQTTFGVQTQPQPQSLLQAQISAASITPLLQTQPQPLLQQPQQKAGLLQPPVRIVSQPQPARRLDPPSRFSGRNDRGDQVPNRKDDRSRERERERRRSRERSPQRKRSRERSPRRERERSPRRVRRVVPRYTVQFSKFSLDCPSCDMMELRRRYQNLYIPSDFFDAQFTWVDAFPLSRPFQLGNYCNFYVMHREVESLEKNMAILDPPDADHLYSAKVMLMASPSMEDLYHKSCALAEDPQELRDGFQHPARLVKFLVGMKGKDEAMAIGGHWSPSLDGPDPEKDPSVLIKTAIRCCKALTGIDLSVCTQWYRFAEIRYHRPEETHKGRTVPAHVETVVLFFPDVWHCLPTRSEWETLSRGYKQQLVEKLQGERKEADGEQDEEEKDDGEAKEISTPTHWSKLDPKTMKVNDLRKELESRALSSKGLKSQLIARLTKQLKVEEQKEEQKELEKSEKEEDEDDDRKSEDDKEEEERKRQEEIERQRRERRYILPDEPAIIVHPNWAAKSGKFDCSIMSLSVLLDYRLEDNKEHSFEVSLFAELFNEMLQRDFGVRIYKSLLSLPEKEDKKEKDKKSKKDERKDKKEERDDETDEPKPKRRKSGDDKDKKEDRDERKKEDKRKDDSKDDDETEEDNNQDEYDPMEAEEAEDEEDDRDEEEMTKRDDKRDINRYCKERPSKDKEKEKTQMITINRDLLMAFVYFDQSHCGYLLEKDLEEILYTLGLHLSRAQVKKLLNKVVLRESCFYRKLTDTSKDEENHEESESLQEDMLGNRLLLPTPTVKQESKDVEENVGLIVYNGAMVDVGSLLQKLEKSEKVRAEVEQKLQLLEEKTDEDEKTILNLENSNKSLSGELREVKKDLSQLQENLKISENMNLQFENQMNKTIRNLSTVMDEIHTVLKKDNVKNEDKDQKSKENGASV
UniProt Q9Y3X0, sequence (Q9Y3X0 whole entry, looked up): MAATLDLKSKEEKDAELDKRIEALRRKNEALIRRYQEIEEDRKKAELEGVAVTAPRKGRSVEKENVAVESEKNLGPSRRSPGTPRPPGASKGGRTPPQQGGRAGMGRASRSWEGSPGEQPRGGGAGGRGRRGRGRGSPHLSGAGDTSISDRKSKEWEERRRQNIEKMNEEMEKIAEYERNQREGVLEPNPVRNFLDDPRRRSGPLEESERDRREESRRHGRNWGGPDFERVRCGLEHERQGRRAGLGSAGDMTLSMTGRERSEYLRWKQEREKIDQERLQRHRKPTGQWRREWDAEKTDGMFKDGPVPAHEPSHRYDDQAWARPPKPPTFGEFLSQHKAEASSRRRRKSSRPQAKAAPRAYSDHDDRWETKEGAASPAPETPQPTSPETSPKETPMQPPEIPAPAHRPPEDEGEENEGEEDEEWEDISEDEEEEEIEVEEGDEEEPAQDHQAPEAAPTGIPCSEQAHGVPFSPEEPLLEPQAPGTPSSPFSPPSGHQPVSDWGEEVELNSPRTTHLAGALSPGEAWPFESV
UniProt Q9UBY8, sequence (Q9UBY8 whole entry, looked up): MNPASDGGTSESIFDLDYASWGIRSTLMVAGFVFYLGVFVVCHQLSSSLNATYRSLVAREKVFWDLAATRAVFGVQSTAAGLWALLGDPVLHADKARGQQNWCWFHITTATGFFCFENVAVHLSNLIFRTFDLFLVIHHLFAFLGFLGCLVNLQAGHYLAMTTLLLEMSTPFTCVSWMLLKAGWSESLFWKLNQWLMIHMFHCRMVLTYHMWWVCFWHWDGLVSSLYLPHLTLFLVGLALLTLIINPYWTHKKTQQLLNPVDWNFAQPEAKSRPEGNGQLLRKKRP
UniProt P68400, sequence (P68400 whole entry, looked up): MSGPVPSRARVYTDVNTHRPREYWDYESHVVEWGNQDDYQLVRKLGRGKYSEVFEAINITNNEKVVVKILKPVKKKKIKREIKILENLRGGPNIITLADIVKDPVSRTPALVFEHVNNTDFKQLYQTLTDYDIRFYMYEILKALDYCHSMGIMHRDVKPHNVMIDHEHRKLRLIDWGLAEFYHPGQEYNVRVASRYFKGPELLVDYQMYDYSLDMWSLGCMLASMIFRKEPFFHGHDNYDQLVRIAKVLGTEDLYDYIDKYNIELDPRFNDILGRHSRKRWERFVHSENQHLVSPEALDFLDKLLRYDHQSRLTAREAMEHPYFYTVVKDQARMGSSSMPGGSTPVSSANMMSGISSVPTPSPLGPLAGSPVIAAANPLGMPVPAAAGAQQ
UniProt P20674, sequence (P20674 whole entry, looked up): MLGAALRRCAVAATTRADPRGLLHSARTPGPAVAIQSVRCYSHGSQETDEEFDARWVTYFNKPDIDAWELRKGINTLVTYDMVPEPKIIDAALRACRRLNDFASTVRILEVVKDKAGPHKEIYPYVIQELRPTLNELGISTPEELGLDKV

Target	log2 fold change [1]	log2 fold change [2]	log2 fold change [3]	log2 fold change [4]	log2 fold change [5]	log2 fold change [6]	log2 fold change [7]	log2 fold change [8]	log2 fold change [9]	log2 fold change [10]
CA1 (UniProt P00915)	0.014	-0.001	-0.095	-0.013	0.009	-0.057	-0.036	-0.016	-0.002	0.004
CSNK2A1 (UniProt P68400)	0.016	0.059	-0.082	-0.019	0.263 (active)	-0.113	-0.079	-0.045	-0.038	-0.034
CASC3 (UniProt O15234)	-0.015	0.067	0.6 (active)	-0.06	0.021	0.323	0.158	-0.126	-0.089	0.073
CLN8 (UniProt Q9UBY8)	0.073	0.107	0.061	-0.225	0.022	-0.062	-0.061	-0.292	-0.117	0.05
CLTB (UniProt P09497)	0.064	0.017	0.078	-0.019	-0.034	0.063	-0.039	-0.009	-0.014	0.031
CERS2 (UniProt Q96G23)	0.012	-0.033	-0.018	-0.056	-0.121	-0.001	0.002	-0.048	0.017	0.03
CPT1A (UniProt P50416)	0.021	0.075	0.578 (active)	0.142	0.161	-0.087	0.054	0.148	0.069	-0.04
COX5A (UniProt P20674)	-0.063	0.025	-0.063	-0.015	0.043	-0.016	0.011	0.007	-0.036	0.11
CCDC59 (UniProt Q9P031)	-0.222	0.023	0.267	0.127	0.007	0.309	0.029	0.05	0.026	-0.015
CKS1B (UniProt P61024)	0.06	0.059	-0.067	-0.045	-0.01	-0.054	-0.047	-0.057	0.01	-0.1
CCDC9 (UniProt Q9Y3X0)	0.023	0.077	0.192	-0.046	-0.038	0.148	0.116	-0.031	-0.021	0.004
CA8 (UniProt P35219)	-0.054	-0.023	-0.127	0.084	0.118	-0.163	0.068	0.018	0.024	0.014
CDK11B (UniProt P21127)	-0.039	0.035	0.157	0.137	-0.098	-0.162	-0.323	-0.052	0.077	-0.039
CCAR1 (UniProt Q8IX12)	-0.038	-0.027	-0.17	-0.001	-0.039	-0.021	0.026	0.086	-0.005	-0.033
CSNK2A2 (UniProt P19784)	0.029	0.024	-0.041	-0.042	0.214	-0.067	-0.123	-0.017	-0.039	-0.052
CNOT7 (UniProt Q9UIV1)	0.008	-0.044	-0.091	0.004	-0.035	0.018	0.051	0.104	0.113	-0.109
C16orf58 (UniProt Q96GQ5)	0.042	0.04	-0.032	-0.003	-0.005	-0.031	-0.012	-0.063	0.051	-0.02
CBX5 (UniProt P45973)	-0.04	-0.001	-0.115	0.078	-0.026	-0.205	-0.022	0.043	0.009	-0.012
CCNH (UniProt P51946)	0.094	-0.019	-0.014	-0.001	-0.037	-0.037	0.036	-0.044	-0.031	0.033
CNDP2 (UniProt Q96KP4)	-0.016	-0.003	-0.062	-0.226 (active)	-0.014	-0.006	-0.041	0.028	0.001	0.124
CLINT1 isoform 3 (UniProt Q14677)	0.083	0.041	0.061	-0.036	0.185	0.035	0.109	-0.06	-0.059	0.012
CHD4 isoform 2 (UniProt Q14839)	-0.006	-0.25	-0.135	0.03	0	-0.247	0.043	0.041	0.133	0.017
CASP2 (UniProt P42575)	-0.1	-0.048	-0.084	0.082	0.037	-0.08	-0.006	0.053	0.133	-0.005
CCNB1 (UniProt P14635)	-0.005	0.02	-0.006	-0.018	-0.051	-0.065	-0.025	-0.034	-0.002	0.035
CLPX (UniProt O76031)	0.014	0.014	0.039	0.025	-0.016	-0.027	0.034	-0.038	-0.013	-0.01
CIZ1 (UniProt Q9ULV3)	0.046	-0.075	-0.074	0.102	-0.11	-0.117	0.027	-0.109	-0.038	-0.001
CDK5RAP3 isoform 4 (UniProt Q96JB5)	-0.009	-0.099	-0.066	0.024	0.035	-0.045	-0.029	0.002	0.033	-0.043
C19orf53 (UniProt Q9UNZ5)	-0.069	-0.03	0.33	0.129	0.155	0.296	0.257	0.053	0.136	0.036
CHERP (UniProt Q8IWX8)	0.045	-0.167	-0.143	0.119	-0.006	-0.29	0.022	-0.046	0.058	0.002
COPS4 (UniProt Q9BT78)	0.028	0.008	-0.071	-0.011	-0.005	-0.015	0.004	-0.006	-0.001	-0.007
